We go through 58 molecules from ChEMBL document CHEMBL4513216, “Probing the Open Global Health Chemical Diversity Library for Multistage-Active Starting Points for Next-Generation Antimalarials” (ACS Infect Dis, 2020).

The whole screen tested about 69,000 compounds, of which about 8,600 (12%) showed an effect of 50% or more. This excerpt belongs to a sample that is enriched for strong results.

The experiment deals with Plasmodium berghei. Briefly: Screen against P. berghei liver stage (PbLuc), transformed with Luciferase, at 10uM. It counts as functional, HepG2. Conditions: tested at 10 uM.
For `Cc1ccc(CNC(=O)c2cc(C)n(C)n2)o1`, the INHIBITION amounted to 35.75%.

`CCOc1cc(CN[C@@H]2COC[C@H]2Cc2cc(C)no2)ccc1O`: the INHIBITION was found to be 74.9%.

With `CN1CCN(Cc2ccccc2CNC(=O)c2cc(Br)ccc2F)CC1`, the INHIBITION came to 59.3%.

With `Cc1cnc(CN(C)C2CCN(CCCc3cnn(C)c3)C2)o1` (stereo not drawn), the INHIBITION came out at 48.2%.

Consider `CC(=O)N1CCc2nc(-c3ccccc3)nc(NC(C)C)c2CC1`, for which the INHIBITION worked out at 59.3%.

`O=C(CN1CCCC1CCCO)NCc1ccccn1` (stereo not drawn): the INHIBITION was 29.4%.

Take `CC(Cn1cccn1)NC(=O)NCc1ccoc1` (stereo not drawn): the INHIBITION was 15.6%.

On to `O=C(c1ccco1)N1CCOCC2(C1)CN(c1ccccn1)C(=O)CO2` (stereo not drawn), for which the INHIBITION amounted to 22.4%.

Regarding `N#Cc1c(CN2CCCCC2Cn2cncn2)cn2ccccc12` (stereo not drawn), the INHIBITION was 19.3%.

Consider `Cc1cn(Cc2ccc(F)cc2)nc1N`, for which the INHIBITION was -46.4%.

On to `Cc1cc(C(=O)NCC2OCCc3cn(CC4CC4)nc32)c(C)[nH]1` (stereo not drawn), for which the INHIBITION is recorded as 26.5%.

For the molecule `CNC(=O)[C@@H]1C[C@H]2CN(Cc3ccc(C)s3)C[C@H]2N1C(C)=O`, the INHIBITION was found to be 34.6%.

`Cc1ncc(CN2CCN(C(=O)C3CCC3)[C@@H]3CS(=O)(=O)C[C@@H]32)cn1`: the INHIBITION is 14.8%.

For `CNCc1cc(F)ccc1Oc1ccc(F)cc1F`, the INHIBITION came out at -13.7%.

Regarding `CC1(C)CN(C(=O)CC2CCS(=O)(=O)CC2)C[C@]1(C)O`, the INHIBITION came out at 34.4%.

For the molecule `Cc1ccccc1CC1(CO)CCCN(c2ncncc2C(C)C)C1` (stereo not drawn), the INHIBITION was 68.4%.

Regarding `Cc1ccc(N2CCC3(CCN(Cc4csc(C)n4)CC3)CC2)nn1`, the INHIBITION worked out at 58.7%.

As for `Cc1cnn(CC(=O)N2CCC(Nc3ccc(C)nn3)CC2)c1`, the INHIBITION was 39.95%.

Regarding `O=C(C1CCOC1)N1Cc2ccccc2OC2(CCOCC2)C1` (stereo not drawn), the INHIBITION worked out at 12.8%.

For `O=C1O[C@@H]2CN(Cc3ccncc3)C[C@@H]2N1CCCN1CCOCC1`, the INHIBITION is -43.5%.

In the case of `CC(=O)Nc1ccc(CN2CCCC(c3cc4ncccc4[nH]3)C2)cc1` (stereo not drawn), the INHIBITION came to 50.95%.

In the case of `CCS(=O)(=O)N1CCC(NC(=O)c2cc3ccccc3cc2O)CC1`, the INHIBITION worked out at 80.55%.

With `COCCCNC(=O)c1cc(C(C)C)nc(N2CCCC2)n1`, the INHIBITION is reported as -23.8%.

Turning to `Cc1nc(NC2CC(C)(C)NC(C)(C)C2)c2c(n1)c(C)nn2C`, the INHIBITION is listed as -7.83%.

In the case of `CCCN(CC1COc2ccccc2O1)C(=O)C1=NN(C)C(=O)CC1` (stereo not drawn), the INHIBITION is recorded as 42.4%.

Take `NC(=O)c1cccc(OCC(=O)N2CCCC(n3ccnc3)C2)c1` (stereo not drawn): the INHIBITION came to 36.1%.

Turning to `CC(C)C(=O)N1CC[C@H]2N(C)CC[C@@]2(C(=O)N2CCOCC2)CC1`, the INHIBITION was found to be 14.9%.

Take `CC(c1ccc(Cl)cc1)N1CCN(CCNS(C)(=O)=O)CC1` (stereo not drawn): the INHIBITION came out at 53.5%.

For the molecule `CC(C)N(C)C(=O)C1CCC2(CCNCC2)O1` (stereo not drawn), the INHIBITION turned out to be 27.7%.

For the molecule `Cc1cc(NC(C)Cn2cccn2)n2nccc2n1` (stereo not drawn), the INHIBITION is on record as 33%.

As for `CC=C(C)C(=O)NS(=O)(=O)c1ccc(C(F)(F)F)cc1`, the INHIBITION is recorded as 13.2%.

As to `O=C(O)[C@]12CCCN(Cc3ccncc3)C[C@H]1CN(c1ncccn1)C2`, the INHIBITION came out at -20.1%.

As to `COC(=O)CC1CCCCN1CC(=O)Nc1cc(F)ccc1F` (stereo not drawn), the INHIBITION came to 47.2%.

Consider `COCCNC(=O)Cn1cc(OCc2ccc(F)cc2)c(=O)cc1C`, for which the INHIBITION is 25.8%.

As to `COc1ncccc1C(=O)N1CC[C@H]2C[C@H](c3nnc(C)[nH]3)O[C@@H]2C1`, the INHIBITION was 15.4%.

For the molecule `Cc1cnn(CC2CN(Cc3nccn3CC(F)(F)F)CCO2)c1` (stereo not drawn), the INHIBITION worked out at 29.7%.

For the molecule `Cc1csc(N2CCN(Cc3cnc4c(c3)c(C)nn4C)CC2)n1`, the INHIBITION is given as 24%.

For the molecule `Cc1cc(C(=O)Nc2n[nH]c(C3CC3)n2)c2c(C)noc2n1`, the INHIBITION was 6.83%.

Regarding `CC(=O)N1CCCC2(CN(Cc3ccncc3)CCO2)C1` (stereo not drawn), the INHIBITION is reported as -7.59%.

With `NCCO[C@H]1C[C@@H](O)C12CCN(C1Cc3ccccc3C1)CC2`, the INHIBITION is given as 43%.

For `CC(C)n1cc(CN2CCCN(C(=O)C(C)n3cccn3)CC2)cn1` (stereo not drawn), the INHIBITION was 38.5%.

`C[C@H](O)CNc1cc(-c2ccncc2)ncn1`: the INHIBITION came to 54.5%.

For the molecule `COC1C[C@@H]2CN(C(=O)c3cccc4c3OCCO4)C[C@@H]2C1` (stereo partly drawn), the INHIBITION was found to be 40.625%.

With `CC(C)c1nc(C2CCCN(C(=O)c3ccc4c(c3)COC4)C2)no1` (stereo not drawn), the INHIBITION is 1.75%.

For `Cc1nsc(C(=O)NCCCc2ccccc2)n1`, the INHIBITION was 58.1%.

Take `CCn1cnnc1CNC(=O)N1CCOC(c2ccc(Cl)cc2)C1` (stereo not drawn): the INHIBITION is 27.5%.

As to `Cc1cncc(C2CCCN2CCO)n1` (stereo not drawn), the INHIBITION was 0.696%.

As to `CN1CC[C@H]2OCC[C@@H](C(=O)NCc3ccco3)[C@@H]2C1`, the INHIBITION was 18.3%.

Consider `O=C1CCC2(CCCN(Cc3nccs3)C2)N1CC1CC1` (stereo not drawn), for which the INHIBITION is 36.9%.

Consider `COc1ccccc1NC(=O)c1cc2c([nH]c1=O)CCCC2=O`, for which the INHIBITION came out at -15.9%.

`CCc1nnc(CS(=O)(=O)c2ccc(C)cc2)n1C`: the INHIBITION is recorded as 35.1%.

`CCC(=O)Nc1ccc(N2CCC(OC)CC2)c(C(F)(F)F)c1`: the INHIBITION is 45.1%.

Consider `CCc1nnc(Nc2cccc(C3CCCN(CC(C)(C)C)C3)n2)s1` (stereo not drawn), for which the INHIBITION is reported as -34.6%.

`CCC(CCO)NS(=O)(=O)c1ccc(Br)cn1` (stereo not drawn): the INHIBITION is 65.4%.

With `CC(=O)N1CCC(CCc2ccnc(Nc3ccccn3)c2)CC1`, the INHIBITION was determined as 40.65%.

As to `Cc1cc(CN2C[C@@H]3CC[C@H]2CN(Cc2[nH]cnc2C)C3)on1`, the INHIBITION amounted to 62.1%.

Take `CCc1ncc2c(n1)CN(Cc1cccc(OCC(N)=O)c1)CC2`: the INHIBITION is recorded as 0.914%.

For the molecule `CC(C)C1CCCN1CCCc1nc(-c2cccs2)no1` (stereo not drawn), the INHIBITION turned out to be -4.94%.
